Results on 22 compounds are retold here after PubChem BioAssay (EPA / NIEHS).

The subject of experiment [1] is bovine Histamine 1 Receptor (H1), gene 281231. Nature of the experiment: NVS_GPCR_bH1: NovaScreen (NVS) G Protein-Coupled Receptor Assay for bovine Histamine 1 Receptor (H1) (AID 2283246). Put shortly: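 Radioligand displacement on bovine cerebellar membranes, 1 h after dosing, filter-based scintillation read-out; loss of signal vs DMSO. Duplicate single-concentration screen at 25 uM, then concentration-response up to 50 uM for hits.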

Experiment [2] deals with guinea pig Opioid, Kappa 1 Receptor (OpiateK), OPRK1 (gene 100135587) (UniProt P41144). The experiment in a line: NVS_GPCR_gOpiateK: NovaScreen (NVS) G Protein-Coupled Receptor Assay for guinea pig Opioid, Kappa 1 Receptor (OpiateK) (AID 2283252).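 Also: radioligand displacement from kappa opioid receptor in guinea pig cerebellar membranes; active means reduced radioligand binding relative to DMSO.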 The essentials:
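Guinea pig cerebellar membranes, radioligand displacement with filter-based scintillation counting, 2 h after dosing. Primary screen single concentration 25 uM in duplicate; actives retested in concentration series; loss of binding fitted versus DMSO.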

In experiment [3] the target is guinea pig Leukotriene D4 Receptor (LTD4), CYSLTR1 (gene 100135514) (UniProt Q2NNR5). The experiment in a line: NVS_GPCR_gLTD4: NovaScreen (NVS) G Protein-Coupled Receptor Assay for guinea pig Leukotriene D4 Receptor (LTD4) (AID 2283248). Put shortly: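 Radioligand displacement on guinea pig lung membranes, 1 h incubation, filtration and scintillation counting; DMSO as negative control. Duplicate 25 uM primary screen, then singleton concentration-response up to 50 uM.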
guinea pig Leukotriene D4 Receptor (LTD4), CYSLTR1 (gene 100135514), sequence (Q2NNR5 whole entry, looked up): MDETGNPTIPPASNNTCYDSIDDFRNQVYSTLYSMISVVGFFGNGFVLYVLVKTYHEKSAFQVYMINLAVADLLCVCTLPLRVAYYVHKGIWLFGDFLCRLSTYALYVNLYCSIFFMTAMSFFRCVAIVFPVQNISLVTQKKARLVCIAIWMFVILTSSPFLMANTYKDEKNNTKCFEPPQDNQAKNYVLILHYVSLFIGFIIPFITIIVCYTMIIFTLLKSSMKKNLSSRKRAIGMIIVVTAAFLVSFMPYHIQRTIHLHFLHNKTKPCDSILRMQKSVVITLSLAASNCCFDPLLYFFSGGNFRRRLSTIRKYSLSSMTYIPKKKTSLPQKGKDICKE

Experiment [4] concerns the target human Serotonin, 5-Hydroxytryptamine Receptor 5A (5HT5A), HTR5A (gene 3361) (UniProt P47898). Nature of the experiment: NVS_GPCR_h5HT5A: NovaScreen (NVS) G Protein-Coupled Receptor Assay for human Serotonin, 5-Hydroxytryptamine Receptor 5A (5HT5A) (AID 2283251). Put shortly:
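Cell-free radioligand displacement binding on HEK293-derived membrane protein, 1 h incubation, filter-based scintillation counting. Primary screen in duplicate at 25 uM, actives followed in concentration series; loss of signal fitted versus DMSO.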

Experiment [5] addresses human Adenosine A1 Receptor (AdoRA1), ADORA1 (gene 134) (UniProt P30542). The experiment in a line: NVS_GPCR_hAdoRA1: NovaScreen (NVS) G Protein-Coupled Receptor Assay for human Adenosine A1 Receptor (AdoRA1) (AID 2283254). Put shortly:
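Each chemical is first tested twice at 25 uM, actives later in dilution series, against a radioligand bound to human cortex membranes; after 1 h, filter-retained counts are compared with DMSO controls, lower signal indicating displacement.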

The target in experiment [6] is human Serotonin, 5-Hydroxytryptamine Receptor 6 (5HT6), HTR6 (gene 3362) (UniProt P50406). Nature of the experiment: NVS_GPCR_h5HT6: NovaScreen (NVS) G Protein-Coupled Receptor Assay for human Serotonin, 5-Hydroxytryptamine Receptor 6 (5HT6) (AID 2283253). Put shortly:
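Radioligand binding to 5HT6 in HEK293-derived membranes, cell-free, 1 h after dosing; bound ligand measured by filter-based scintillation counting. Primary screen in duplicate at 25 uM; actives retested in concentration series.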

The target in experiment [7] is human Serotonin, 5-Hydroxytryptamine Receptor 7 (5HT7), HTR7 (gene 3363) (UniProt P34969). Nature of the experiment: NVS_GPCR_h5HT7: NovaScreen (NVS) G Protein-Coupled Receptor Assay for human Serotonin, 5-Hydroxytryptamine Receptor 7 (5HT7) (AID 2283255).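 Also: hits reduce specific radioligand binding relative to DMSO.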 Put shortly: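 Radioligand displacement on membranes from CHO cells expressing human 5HT7, 1 h incubation, filter-based scintillation counting. Primary screen used a single 25 uM concentration in duplicate; actives were followed up in concentration series.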
human Serotonin, 5-Hydroxytryptamine Receptor 7 (5HT7), HTR7 (gene 3363), sequence (P34969 whole entry, looked up): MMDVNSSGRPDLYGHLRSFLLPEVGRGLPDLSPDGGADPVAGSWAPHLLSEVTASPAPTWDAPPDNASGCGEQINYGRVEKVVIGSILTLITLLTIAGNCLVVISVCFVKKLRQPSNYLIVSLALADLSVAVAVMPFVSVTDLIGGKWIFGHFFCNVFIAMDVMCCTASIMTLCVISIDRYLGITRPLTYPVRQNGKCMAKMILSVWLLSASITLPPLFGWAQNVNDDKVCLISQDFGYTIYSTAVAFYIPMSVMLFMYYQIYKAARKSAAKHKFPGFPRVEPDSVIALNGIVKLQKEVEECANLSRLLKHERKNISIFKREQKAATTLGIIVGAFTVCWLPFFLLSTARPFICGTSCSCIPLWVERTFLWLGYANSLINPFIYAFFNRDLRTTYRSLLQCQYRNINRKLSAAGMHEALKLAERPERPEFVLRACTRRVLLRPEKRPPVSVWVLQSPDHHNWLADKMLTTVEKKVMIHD

The subject of experiment [8] is guinea pig Leukotriene B4 Receptor (LTB4), gene 100379538. The experiment in a line: NVS_GPCR_gLTB4: NovaScreen (NVS) G Protein-Coupled Receptor Assay for guinea pig Leukotriene B4 Receptor (LTB4) (AID 2283247). Put shortly:
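Radioligand displacement on guinea pig spleen membranes, filter-based scintillation counting 2 h after dosing. Primary duplicate single point at 25 uM; hits over threshold (e.g. 30% inhibition) run in concentration-response up to 50 uM, DMSO baseline.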

Experiment [9] deals with human Serotonin, 5-Hydroxytryptamine Receptor 2A (5HT2A), HTR2A (gene 3356) (UniProt P28223). Nature of the experiment: NVS_GPCR_h5HT2A: NovaScreen (NVS) G Protein-Coupled Receptor Assay for human Serotonin, 5-Hydroxytryptamine Receptor 2A (5HT2A) (AID 2283249). On the procedure: NVS_GPCR_h5HT2A is a biochemical, single-readout assay that uses extracted gene-proteins from Human cortex in a tissue-based cell-free assay. Measurements were taken 1.5 hours after chemical dosing in a 48-well plate.NVS_GPCR_h5HT2A is one of one assay component(s) measured or calculated from the NVS_GPCR_h5HT2A assay. It is designed to make measurements of radioligand binding, a form of binding reporter, as detected with scintillation counting signals by Filter-based radiodetection technology.Data from the assay component NVS_GPCR_h5HT2A was analyzed into 1 assay endpoint. This assay endpoint, NVS_GPCR_h5HT2A, was analyzed in the positive analysis fitting direction relative to DMSO as the negative control and baseline of activity. Using a type of binding reporter, loss-of-signal activity can be used to understand changes in the binding as they relate to the gene HTR2A. Furthermore, this assay endpoint can be referred to as a primary readout, because the performed assay has only produced 1 assay endpoint. To generalize the intended target to other relatable targets, this assay endpoint is annotated to the gpcr intended target family, where the subfamily is rhodopsin-like receptor.
human Serotonin, 5-Hydroxytryptamine Receptor 2A (5HT2A), HTR2A (gene 3356), sequence (P28223 whole entry, looked up): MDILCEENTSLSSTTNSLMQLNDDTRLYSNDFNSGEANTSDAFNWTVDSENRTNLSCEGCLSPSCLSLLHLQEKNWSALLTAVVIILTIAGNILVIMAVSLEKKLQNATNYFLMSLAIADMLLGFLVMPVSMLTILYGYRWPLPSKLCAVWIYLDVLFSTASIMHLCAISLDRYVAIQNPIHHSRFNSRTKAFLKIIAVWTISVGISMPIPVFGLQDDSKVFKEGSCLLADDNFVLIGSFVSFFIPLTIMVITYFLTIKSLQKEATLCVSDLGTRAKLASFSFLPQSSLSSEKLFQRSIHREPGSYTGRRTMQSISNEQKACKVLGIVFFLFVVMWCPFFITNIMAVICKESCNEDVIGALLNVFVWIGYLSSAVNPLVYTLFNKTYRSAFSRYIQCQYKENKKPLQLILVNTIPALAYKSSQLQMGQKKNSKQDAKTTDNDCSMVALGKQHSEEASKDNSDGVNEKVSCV
Binding assays used specific radioligands (tritiated, iodinated) with non-radioactive competitive displacement ligands in agonist or antagonist protocols (as indicated) and various reference compounds and inhibitors to titrate specific binding to receptors and transporters. Most enzyme assays (CYPs, kinases, phosphatases, proteases, HDACs) used recombinant protein and specific substrates (fluorescence mostly, some colorimetric and radioactive) and inhibitors, followed by a biochemical separation of substrate and product. All assays for the biochemical HTS were initially run in duplicate at a single concentration (10 uM for CYP450 assays and 25 uM for all others). […] Each assay was run with positive and negative controls, and concurrent controls on every plate. […]

Experiment [10] relates to guinea pig Muscarinic, Peripheral (Mperiperal) Receptor, Non-selective Binding, gene 100379235. Nature of the experiment: NVS_GPCR_gMPeripheral_NonSelective: NovaScreen (NVS) G Protein-Coupled Receptor Assay for guinea pig Muscarinic, Peripheral (Mperiperal) Receptor, Non-selective Binding (AID 2283250). The essentials:
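Guinea pig bladder membranes, radioligand binding read 1 h after dosing by filter scintillation counting; loss of signal vs DMSO. Primary duplicate screen at 25 uM, then concentration-response up to 50 uM.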

“And” between values parts separate entries of the source, which are not always exact repeats. Identical values can stand only once. Inconclusive results are not listed. Some compounds were tested as several samples or in several runs, with calls that do not always agree. The source made the active and inactive calls. The calls were made as follows: active = hit-call score of the fitted dose curve at least 0.9, where 1 is the maximum; inconclusive = response in the unintended direction; inactive = score below 0.9.

human Adenosine A1 Receptor (AdoRA1), ADORA1 (gene 134), sequence (P30542 whole entry, looked up): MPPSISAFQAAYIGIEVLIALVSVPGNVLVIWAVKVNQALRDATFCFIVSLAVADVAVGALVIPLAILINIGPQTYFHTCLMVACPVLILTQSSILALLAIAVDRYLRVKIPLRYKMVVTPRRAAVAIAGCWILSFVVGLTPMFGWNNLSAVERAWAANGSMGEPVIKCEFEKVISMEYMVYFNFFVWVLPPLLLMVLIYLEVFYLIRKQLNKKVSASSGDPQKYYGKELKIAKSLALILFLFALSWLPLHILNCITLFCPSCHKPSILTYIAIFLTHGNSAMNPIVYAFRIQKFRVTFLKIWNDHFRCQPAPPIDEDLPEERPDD
guinea pig Opioid, Kappa 1 Receptor (OpiateK), OPRK1 (gene 100135587), sequence (P41144 whole entry, looked up): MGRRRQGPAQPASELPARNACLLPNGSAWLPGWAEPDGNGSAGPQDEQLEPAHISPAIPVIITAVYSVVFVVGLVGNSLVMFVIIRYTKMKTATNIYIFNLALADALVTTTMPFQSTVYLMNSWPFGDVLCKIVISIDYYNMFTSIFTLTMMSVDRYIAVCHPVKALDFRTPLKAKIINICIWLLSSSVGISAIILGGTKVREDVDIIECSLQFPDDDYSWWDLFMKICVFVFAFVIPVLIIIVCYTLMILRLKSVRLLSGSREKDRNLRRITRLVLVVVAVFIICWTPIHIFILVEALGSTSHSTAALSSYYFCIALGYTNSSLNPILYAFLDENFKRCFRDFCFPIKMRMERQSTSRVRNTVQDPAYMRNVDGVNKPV
human Serotonin, 5-Hydroxytryptamine Receptor 6 (5HT6), HTR6 (gene 3362), sequence (P50406 whole entry, looked up): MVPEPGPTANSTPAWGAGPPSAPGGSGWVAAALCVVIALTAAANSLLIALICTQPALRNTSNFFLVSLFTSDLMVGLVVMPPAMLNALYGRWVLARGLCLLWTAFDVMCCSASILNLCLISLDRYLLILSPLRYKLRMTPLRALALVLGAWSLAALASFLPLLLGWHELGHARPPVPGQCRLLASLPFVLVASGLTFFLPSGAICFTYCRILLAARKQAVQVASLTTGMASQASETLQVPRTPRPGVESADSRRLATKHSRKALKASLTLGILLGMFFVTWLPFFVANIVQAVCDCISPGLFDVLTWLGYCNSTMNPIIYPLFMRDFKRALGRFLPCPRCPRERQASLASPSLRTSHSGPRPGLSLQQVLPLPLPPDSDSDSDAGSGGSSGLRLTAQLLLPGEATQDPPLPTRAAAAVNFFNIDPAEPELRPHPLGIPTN
human Serotonin, 5-Hydroxytryptamine Receptor 5A (5HT5A), HTR5A (gene 3361), sequence (P47898 whole entry, looked up): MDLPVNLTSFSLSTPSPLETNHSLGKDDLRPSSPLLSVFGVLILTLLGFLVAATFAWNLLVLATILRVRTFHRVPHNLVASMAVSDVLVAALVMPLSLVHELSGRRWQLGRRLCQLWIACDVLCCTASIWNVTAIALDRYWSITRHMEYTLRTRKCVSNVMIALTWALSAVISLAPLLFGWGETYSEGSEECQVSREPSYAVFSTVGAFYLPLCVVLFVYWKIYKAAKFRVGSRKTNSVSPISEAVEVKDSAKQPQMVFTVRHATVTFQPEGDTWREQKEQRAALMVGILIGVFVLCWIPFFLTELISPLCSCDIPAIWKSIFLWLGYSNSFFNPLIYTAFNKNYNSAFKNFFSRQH

On to `CC(=O)S[C@@H]1CC2=CC(=O)CC[C@]2(C)[C@H]2CC[C@@]3(C)[C@@H](CC[C@@]34CCC(=O)O4)[C@H]12`, for which, in [1], the outcome was inactive. The AC50 (in general, the concentration at which the activity in the assay is half-maximal) in experiment [2] is 13.2 µM (active).
As to `CCNc1nc(N)nc(Cl)n1`, the call in experiment [3] and in [4] was inactive. Also, in experiment [5], the half-maximal activity concentration (AC50) is 207 nM (active).
As to `Oc1ccc(C(c2ccc(O)cc2)C(Cl)(Cl)Cl)cc1`, the half-maximal activity concentration (AC50) in experiment [4] is 6.9 µM (active); in experiment [6] it was 0.18 µM (active); in experiment [7], 6.91 µM (active). The compound was called inactive in experiment [5].
Turning to `C=CCOC(Cn1ccnc1)c1ccc(Cl)cc1Cl` (stereo unspecified), the concentration at half-maximal activity (AC50) in experiment [2] was 12.2 µM (active).
As for `CC1(C)C(C=C(Cl)Cl)C1C(=O)OCc1cccc(Oc2ccccc2)c1` (stereo unspecified), the compound was called inactive in experiment [7].
For the compound `CCCCCOC(=O)COc1cc(N2C(=O)C3=C(CCCC3)C2=O)c(F)cc1Cl`, in experiment [5], the call was inactive.
Consider `CCOC(=O)C(C)Oc1ccc(Oc2cnc3cc(Cl)ccc3n2)cc1` (stereo unspecified), for which the compound was classed as inactive in experiment [4].
On to `Cc1nn(C)c(Oc2ccccc2)c1C=NOCc1ccc(C(=O)OC(C)(C)C)cc1`, for which, in experiment [7], the AC50 was 6.64 µM (active).
As for `N[C@@H](Cc1cc(I)c(Oc2ccc(O)c(I)c2)c(I)c1)C(=O)O`, the figures for the AC50 in [6] and in experiment [5] were 6.06 µM (active) and 554 nM (active), respectively.
For the compound `C[C@]12C[C@H](O)[C@H]3[C@@H](CCC4=CC(=O)CC[C@@]43C)[C@@H]1CC[C@@H]2C(=O)CO`, the compound was called inactive in experiment [8].
As for `N#CSCSc1nc2ccccc2s1`, in experiment [9], the outcome was inactive. The AC50 in experiment [10] was 7.3 µM (active).
Consider `O=C(c1ccc(O)cc1O)c1ccc(O)cc1O`, for which the AC50 in [6] is 4.96 µM (active); in experiment [5], 11000 nM (active).
In the case of `CC(C)(C)[C@@H](O)[C@@H](Cc1ccc(Cl)cc1)n1cncn1`, the call in experiment [2] was inactive.
In the case of `CCCCOC(=O)[C@@H](C)Oc1ccc(Oc2ccc(C(F)(F)F)cn2)cc1`, in [7], the compound was classed as inactive.
On to `CCOC(=O)NCCOc1ccc(Oc2ccccc2)cc1`, for which the outcome in experiment [8] was inactive.
`S=C(S)NCCNC(=S)S.[Mn+2].[S-]C([S-])=NCCN=C([S-])[S-].[Zn+2]`: the result in experiment [9] and in experiment [7] was inactive. Also, in [7], the concentration at half-maximal activity (AC50) was 2.48 µM (active) and 5.86 µM (active) and 2.62 µM (active).
For the compound `CCCCCCC(C)OC(=O)COc1nc(F)c(Cl)c(N)c1Cl` (stereo unspecified), the outcome in experiment [7] was inactive.
On to `COC(=O)c1cccc(C)c1S(=O)(=O)NC(=O)Nc1nc(OCC(F)(F)F)nc(N(C)C)n1`, for which the AC50 in experiment [5] was 10400 nM (active).
In the case of `CCCOC(=O)NCCCN(C)C`, in experiment [10], the result was inactive.
Turning to `CC(C)(c1ccc(O)cc1)c1ccc(O)cc1`, the outcome in [2] and in experiment [7] was inactive. The AC50 in [5] is 11.9 µM (active) and 1.83 µM (active).
`C[C@]12CC[C@@H]3c4ccc(O)cc4C[C@@H](CCCCCCCCCS(=O)CCCC(F)(F)C(F)(F)F)[C@H]3[C@@H]1CC[C@@H]2O` (stereo partly specified): the compound was classed as inactive in experiment [9] and in experiment [4].
Consider `CCCCC(CC)COC(=O)c1ccccc1C(=O)O` (stereo unspecified), for which the compound was classed as inactive in experiment [5].
